Results taken from PubChem BioAssay AID1159580 (chemical genetic matrix, 2015).
Where “and” joins values, the source holds several entries; their conditions need not be identical. Equal entries are not always repeated. Among all 5,500 compounds or so, about 2,000 (36%) were called active. Not shown: some 18% with an inconclusive outcome. Rule as the data show it: active = normalized growth mostly below about 0.91 (no sharp cut-off); inconclusive = no clear call, values can overlap the other calls; inactive = mostly above about 0.92. This is one part of the list. The source holds several records for some structures; these can differ, active in one and inactive in another.

Assay: chemical genetic growth profiling, strain panel (AID 1159580);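 also: tested at 20 µM; growth read once vehicle control cultures reached saturation at 30 °C; 1 = growth at the plate median or of vehicle wells; lower values mean less growth of the strain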
Conditions: growth OD
[1] = S. cerevisiae deletion strains, locus YAL013W, strain DEP1, stronger effect = lower value
[2] = S. cerevisiae deletion strains, locus YAL040C, strain CLN3, stronger effect = lower value
[3] = S. cerevisiae deletion strains, locus YBR021W, strain FUR4, stronger effect = lower value
[4] = S. cerevisiae deletion strains, locus YBR229C, strain ROT2, stronger effect = lower value
[5] = S. cerevisiae deletion strains, locus YCL029C, strain bik1, stronger effect = lower value
[6] = S. cerevisiae deletion strains, locus YDL035C, strain GPR1, stronger effect = lower value
[7] = S. cerevisiae deletion strains, locus YDL074C, strain BRE1, stronger effect = lower value
[8] = S. cerevisiae deletion strains, locus YDL101C, strain DUN1, stronger effect = lower value
[9] = S. cerevisiae deletion strains, locus YDL134C, strain PPH21, stronger effect = lower value
[10] = S. cerevisiae deletion strains, locus YDL185W, strain tfp1, stronger effect = lower value
[11] = S. cerevisiae deletion strains, locus YDL192W, strain arf1, stronger effect = lower value
[12] = S. cerevisiae deletion strains, locus YDR101C, strain arx1, stronger effect = lower value
[13] = S. cerevisiae deletion strains, locus YDR150W, strain NUM1, stronger effect = lower value
[14] = S. cerevisiae deletion strains, locus YDR162C, strain NBP2, stronger effect = lower value
[15] = S. cerevisiae deletion strains, locus YDR318W, strain mcm21, stronger effect = lower value
[16] = S. cerevisiae deletion strains, locus YDR363W, strain ESC2, stronger effect = lower value
[17] = S. cerevisiae deletion strains, locus YDR388W, stronger effect = lower value
[18] = S. cerevisiae deletion strains, locus YDR502C, strain sam2, stronger effect = lower value
[19] = S. cerevisiae deletion strains, locus YEL061C, strain CIN8, stronger effect = lower value
[20] = S. cerevisiae deletion strains, locus YER002W, strain NOP16, stronger effect = lower value
[21] = S. cerevisiae deletion strains, locus YER110C, stronger effect = lower value
[22] = S. cerevisiae deletion strains, locus YER155C, strain BEM2, stronger effect = lower value
[23] = S. cerevisiae deletion strains, locus YER167W, strain BCK2, stronger effect = lower value
[24] = S. cerevisiae deletion strains, locus YGL078C, strain dbp3, stronger effect = lower value
[25] = S. cerevisiae deletion strains, locus YGL086W, strain mad1, stronger effect = lower value
[26] = S. cerevisiae deletion strains, locus YGL248W, strain PDE1, stronger effect = lower value
[27] = S. cerevisiae deletion strains, locus YGR078C, strain PAC10, stronger effect = lower value
[28] = S. cerevisiae deletion strains, locus YGR135W, strain pre9, stronger effect = lower value
[29] = S. cerevisiae deletion strains, locus YGR229C, strain SMI1, stronger effect = lower value
[30] = S. cerevisiae deletion strains, locus YGR252W, strain gcn5, stronger effect = lower value
[31] = S. cerevisiae deletion strains, locus YHR030C, strain SLT2, stronger effect = lower value
[32] = S. cerevisiae deletion strains, locus YHR079C, strain IRE1 (second series), stronger effect = lower value
[33] = S. cerevisiae deletion strains, locus YHR094C, strain hxt1, stronger effect = lower value
[34] = S. cerevisiae deletion strains, locus YHR129C, strain ARP1, stronger effect = lower value
[35] = S. cerevisiae deletion strains, locus YHR200W, strain rpn10, stronger effect = lower value
[36] = S. cerevisiae deletion strains, locus YIL066C, strain RNR3, stronger effect = lower value
[37] = S. cerevisiae deletion strains, locus YIL073C, strain SPO22, stronger effect = lower value
[38] = S. cerevisiae deletion strains, locus YIL125W, strain kgd1, stronger effect = lower value
[39] = S. cerevisiae deletion strains, locus YIR030C, strain dcg1, stronger effect = lower value
[40] = S. cerevisiae deletion strains, locus YJL095W, strain BCK1, stronger effect = lower value
[41] = S. cerevisiae deletion strains, locus YJL134W, strain LCB3, stronger effect = lower value
[42] = S. cerevisiae deletion strains, locus YJL168C, strain set2, stronger effect = lower value
[43] = S. cerevisiae deletion strains, locus YJL187C, strain SWE1 (second series), stronger effect = lower value
[44] = S. cerevisiae deletion strains, locus YJR043C, strain POL32, stronger effect = lower value
[45] = S. cerevisiae deletion strains, locus YJR075W, strain HOC1, stronger effect = lower value
[46] = S. cerevisiae deletion strains, locus YKL009W, strain mrt4, stronger effect = lower value
[47] = S. cerevisiae deletion strains, locus YKL068W, stronger effect = lower value
[48] = S. cerevisiae deletion strains, locus YKL085W, strain MDH1 (second series), stronger effect = lower value
[49] = S. cerevisiae deletion strains, locus YKL085W, strain MDH1, stronger effect = lower value
[50] = S. cerevisiae deletion strains, locus YKL190W, strain CNB1, stronger effect = lower value
[51] = S. cerevisiae deletion strains, locus YKR001C, strain vps1, stronger effect = lower value
[52] = S. cerevisiae deletion strains, locus YLR039C, strain RIC1, stronger effect = lower value
[53] = S. cerevisiae deletion strains, locus YLR058C, strain SHM2, stronger effect = lower value
[54] = S. cerevisiae deletion strains, locus YLR102C, strain apc9, stronger effect = lower value
[55] = S. cerevisiae deletion strains, locus YLR262C, strain YPT6, stronger effect = lower value
[56] = S. cerevisiae deletion strains, locus YLR268W, strain sec22, stronger effect = lower value
[57] = S. cerevisiae deletion strains, locus YLR330W, strain CHS5, stronger effect = lower value
[58] = S. cerevisiae deletion strains, locus YLR342W, strain FKS1 (second series), stronger effect = lower value
[59] = S. cerevisiae deletion strains, locus YLR418C, strain cdc73, stronger effect = lower value
[60] = S. cerevisiae deletion strains, locus YML032C, strain rad52, stronger effect = lower value
[61] = S. cerevisiae deletion strains, locus YML124C, strain tub3, stronger effect = lower value
[62] = S. cerevisiae deletion strains, locus YMR078C, strain ctf18, stronger effect = lower value
[63] = S. cerevisiae deletion strains, locus YMR223W, strain ubp8, stronger effect = lower value
[64] = S. cerevisiae deletion strains, locus YMR263W, strain SAP30, stronger effect = lower value
[65] = S. cerevisiae deletion strains, locus YMR307W, strain GAS1, stronger effect = lower value
[66] = S. cerevisiae deletion strains, locus YNL067W, strain RPL9B, stronger effect = lower value
[67] = S. cerevisiae deletion strains, locus YNL128W, strain TEP1, stronger effect = lower value
[68] = S. cerevisiae deletion strains, locus YNL153C, strain GIM3, stronger effect = lower value
[69] = S. cerevisiae deletion strains, locus YNL175C, strain NOP13, stronger effect = lower value
[70] = S. cerevisiae deletion strains, locus YNL197C, strain WHI3, stronger effect = lower value
[71] = S. cerevisiae deletion strains, locus YNL224C, strain SQS1, stronger effect = lower value
[72] = S. cerevisiae deletion strains, locus YNL233W, strain BNI4, stronger effect = lower value
[73] = S. cerevisiae deletion strains, locus YNL250W, strain rad50, stronger effect = lower value
[74] = S. cerevisiae deletion strains, locus YNL271C, strain bni1, stronger effect = lower value
[75] = S. cerevisiae deletion strains, locus YNL298W, strain CLA4, stronger effect = lower value
[76] = S. cerevisiae deletion strains, locus YNL307C, strain MCK1, stronger effect = lower value
[77] = S. cerevisiae deletion strains, locus YNL322C, strain KRE1, stronger effect = lower value
[78] = S. cerevisiae deletion strains, locus YNR052C, strain pop2, stronger effect = lower value
[79] = S. cerevisiae deletion strains, locus YOL006C, strain TOP1, stronger effect = lower value
[80] = S. cerevisiae deletion strains, locus YOL012C, strain htz1
[81] = S. cerevisiae deletion strains, locus YOL147C, strain pex11, stronger effect = lower value
[82] = S. cerevisiae deletion strains, locus YOR061W, strain CKA2, stronger effect = lower value
[83] = S. cerevisiae deletion strains, locus YOR069W, strain VPS5, stronger effect = lower value
[84] = S. cerevisiae deletion strains, locus YOR083W, strain WHI5 (second series), stronger effect = lower value
[85] = S. cerevisiae deletion strains, locus YOR136W, strain idh2, stronger effect = lower value
[86] = S. cerevisiae deletion strains, locus YOR144C, strain elg1, stronger effect = lower value
[87] = S. cerevisiae deletion strains, locus YOR184W, strain ser1, stronger effect = lower value
[88] = S. cerevisiae deletion strains, locus YOR316C, strain cot1, stronger effect = lower value
[89] = S. cerevisiae deletion strains, locus YPL055C, strain LGE1, stronger effect = lower value
[90] = S. cerevisiae deletion strains, locus YPL241C, strain CIN2, stronger effect = lower value
[91] = S. cerevisiae deletion strains, locus YPR119W, strain clb2, stronger effect = lower value
[92] = S. cerevisiae deletion strains, locus YPR141C, strain kar3, stronger effect = lower value
[93] = S. cerevisiae deletion strains, locus YPR163C, strain tif3, stronger effect = lower value
[94] = S. cerevisiae deletion strains, locus YPR167C, strain met16, stronger effect = lower value
[95] = S. cerevisiae deletion strains, strain wtn01, stronger effect = lower value
[96] = S. cerevisiae strains, strain wild type, stronger effect = lower value

Measured: normalized growth

CSc1ccc2c(c1)C(N1CCN(C)CC1)Cc1ccccc1S2 (stereo not given)
0.771 (active) and 1.09 (inactive): [67]
0.514 (active) and 0.999 (inactive): [65]
active: [3] 0.364 | S. cerevisiae deletion strains, locus YCL061C, strain MRC1 (second series), stronger effect = lower value 0.532 | [6] 0.755 | [7] 0.584 | [8] 0.537 | [9] 0.631 | [11] 0.102 | [14] 0.139 | [15] 0.807 | [17] 0.659 | [18] 0.859 | [25] 0.741 | [26] 0.712 | [27] 0.833 | [28] 0.753 | [29] 0.142 | [30] 0.254 | [31] 0.655 | [32] 0.911 | [36] 0.759 | [37] 0.437 | [40] 0.537 | [43] 0.658 | [45] 0.834 | [50] 0.657 | [51] 0.0823 | [52] 1.54 [resistant] | [53] 0.77 | [55] 1.56 [resistant] | [58] 0.2 | [59] 0.575 | [60] 0.894 | [63] 0.779 | [68] 0.747 | [72] 0.696 | [76] 0.791 | [77] 0.773 | [78] 0.705 | [79] 0.413 | [82] 0.122 | [84] 0.745 | [87] 0.82 | [89] 0.596 and 0.806 | [93] 0.0814 | [95] 0.717 | [96] 0.698
inactive: [1] 0.916 | [2] 1 | [4] 1.01 | [5] 0.987 | [10] 1.01 | [12] 0.929 | [13] 1 | [16] 0.889 | [19] 0.975 | [20] 1.07 | [21] 0.976 | [22] 1.02 | [23] 0.937 | [24] 0.991 | [33] 0.993 | [34] 0.99 | [35] 0.959 | [38] 0.977 | [39] 0.958 | [41] 1.01 | [42] 0.947 | [44] 0.92 | [46] 0.962 | [47] 0.999 | [48] 0.987 | [49] 0.987 | [54] 0.987 | [56] 0.901 | [57] 0.994 | [61] 0.995 | [62] 0.993 | [64] 0.917 | [66] 0.914 | [69] 1.02 | [70] 1.06 | [71] 1.01 | [73] 1.01 | [74] 0.977 | [75] 0.979 | [80] 0.27 | [81] 0.944 | [83] 1 | [85] 0.938 | [86] 1.01 | [88] 0.986 | [90] 0.996 | [91] 0.988 | [92] 0.998 | [94] 0.986

CN1CCN(C2Cc3ccccc3Sc3ccc(Cl)cc32)CC1 (stereo not given)
active: [1] 0.883 | [45] 0.881 | [68] 0.587 | [84] 0.668
inactive: [2] 1 | [16] 0.897 | [20] 1.04 | [65] 1.01 | [69] 0.915 | [70] 0.989 | [71] 1.01 | [89] 0.923

C#CCOS(=O)OC1CCCCC1Oc1ccc(C(C)(C)C)cc1 (stereo not given)
inactive: [1] 1.01 | [3] 1.03 | [4] 1.02 | [5] 1.01 | [6] 1 | [7] 1.07 | [8] 1.02 | [9] 1.02 | [10] 0.982 | [11] 1 | [12] 0.987 | [13] 1.02 | [14] 1.02 | [15] 1 | [17] 0.994 | [18] 0.993 | [19] 1.01 | [21] 0.998 | [22] 1.02 | [23] 1.01 | [24] 0.977 | [25] 1 | [26] 1.02 | [27] 1.02 | [28] 1 | [29] 1.04 | [30] 0.987 | [31] 1.02 | [32] 0.994 | [33] 0.988 | [34] 1.02 | [35] 0.99 | [36] 1.02 | [37] 1.01 | [38] 0.988 | [39] 0.984 | [40] 1.02 | [41] 1.01 | [42] 0.989 | [43] 1.02 | [44] 1.01 | [45] 1.04 | [46] 0.971 | [47] 0.994 | [48] 0.988 | [49] 0.988 | [50] 1 | [51] 0.993 | [52] 1.04 | [53] 1.02 | [54] 0.983 | [55] 1.05 | [56] 0.999 | [57] 1.02 | [58] 1.01 | S. cerevisiae deletion strains, locus YLR371W, strain rom2, stronger effect = lower value 0.983 | [59] 1.02 | S. cerevisiae deletion strains, locus YML016C, strain PPZ1, stronger effect = lower value 1.02 | [60] 0.986 | [61] 0.995 | [62] 0.996 | [63] 1 | [64] 1.03 | [65] 1.02 | [66] 1.02 | [67] 1.02 | [68] 1.02 | [72] 1.03 | [73] 0.992 | [74] 0.978 | [75] 0.998 | [76] 0.992 | [77] 1.02 | [78] 0.987 | [79] 1.07 | [80] 0.994 | [81] 0.994 | [82] 1.01 | [83] 1 | [85] 0.992 | [86] 0.996 | [87] 0.964 | [88] 0.996 | [89] 1.05 | [90] 1.03 | [91] 0.997 | [92] 0.99 | [93] 0.999 | [94] 0.994 | [95] 0.991 | [96] 1.01
